The values below come from PubChem BioAssay (NCATS).

Results filed as inconclusive are left out. Where a call stands in place of a potency, no number is given. Calls of active or inactive are those of the source. Calls follow the shape of the dose curve; as a rule, active = well fitted inhibition curve with a large enough effect; inconclusive = small, poorly fitted or top-dose-only effect; inactive = flat fitted curve, though single readings scatter.
Potency is read from the fitted curve at half-maximal effect.

The test system of one assay is AS120. The assay is described as follows: qHTS profiling for inhibitors of Plasmodium falciparum proliferation (AID 504749). Also: nearly all actives have a fitted effect of over 60% in size. Particulars: P. falciparum in erythrocytes, SYBR Green DNA, 72 h; series mostly up to 28.7 µM. The essentials: (§1)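 Quantitative HTS: compounds pinned into medium, infected erythrocytes added (0.3% parasitemia, 2.5% hematocrit), 72 h culture at 37 C under 5% CO2. Saponin/Triton lysis with SYBR Green I, overnight RT, then fluorescence read.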
In general terms: Quantitative high-throughput screening tests each substance at several concentrations.
In the case of `C[N+](C)(C)CCOC(N)=O`, the Potency result is “inactive”.

In the case of `C[N+](C)(C)CCCCCCCCCC[N+](C)(C)C`, the Potency was 3.16 µM (active).

`COc1ccc([C@@H]2Sc3ccccc3N(CCN(C)C)C(=O)[C@@H]2OC(C)=O)cc1`: the Potency result is “inactive”.

As to `CCn1ccnc1CC1COc2ccccc2O1` (stereo not given), the Potency result was “inactive”.

Consider `Nc1c2c(nc3ccccc13)CCCC2O` (stereo not given), for which the Potency entry is “inactive”.

For the compound `CNC1(C)C2CCC(C2)C1(C)C` (stereo not given), the Potency result was “inactive”.

As for `CSc1ccc(C(=O)c2[nH]c(=O)[nH]c2C)cc1`, the Potency result was “inactive”.

Take `NC(=O)c1cn(Cc2c(F)cccc2F)nn1`: the Potency result is “inactive”.

In the case of `CCN1CCC[C@H]1CNC(=O)c1c(O)c(Cl)cc(Cl)c1OC`, the Potency result is “inactive”.

Take `Nc1ncn([C@@H]2O[C@H](CO)[C@@H](O)[C@H]2O)c(=O)n1`: the Potency result was “inactive”.

With `OCCN1CCN(CC/C=C2/c3ccccc3Sc3ccc(C(F)(F)F)cc32)CC1`, the Potency is 11.2 µM (active).

`NC(=O)c1ncn([C@@H]2O[C@H](CO)[C@@H](O)[C@H]2O)c1O`: the Potency entry was “inactive”.

In the case of `CC(N=C(NC#N)Nc1ccncc1)C(C)(C)C` (stereo not given), the Potency entry was “inactive”.

Regarding `Cc1cc(C)c(/C=C2\C(=O)Nc3ccccc32)[nH]1`, the Potency result was “inactive”.

`CN(C)C(=O)Oc1cccc([N+](C)(C)C)c1`: the Potency entry was “inactive”.

`COCC(=O)O[C@]1(CCN(C)CCCc2nc3ccccc3[nH]2)CCc2cc(F)ccc2[C@@H]1C(C)C`: the Potency is 1.26 µM (active).

As for `CC(=O)Oc1cc(C(C)C)c(OCCN(C)C)cc1C`, the Potency result was “inactive”.

As to `CC(=O)[C@]1(O)Cc2c(O)c3c(c(O)c2[C@@H](O[C@H]2C[C@H](N)[C@H](O)[C@H](C)O2)C1)C(=O)c1ccccc1C3=O`, the Potency is 3.16 µM (active).

Take `CCN(CC)CCNC(=O)c1cc(S(C)(=O)=O)ccc1OC`: the Potency entry is “inactive”.

For `CCN(CC)CCCN(c1ccccc1)C1Cc2ccccc2C1`, the Potency is 4.47 µM (active).

For the compound `O=C(CCNNC(=O)c1ccncc1)NCc1ccccc1`, the Potency result is “inactive”.

With `O=C(O)CN(CCOCCOCCN(CC(=O)O)CC(=O)O)CC(=O)O`, the Potency entry was “inactive”.

Take `C[N+](C)(C)CCOC(=O)CCC(=O)OCC[N+](C)(C)C`: the Potency result was “inactive”.

On to `COC(=O)[C@H]1[C@H]2C[C@@H]3c4[nH]c5cc(OC)ccc5c4CCN3C[C@H]2C[C@@H](OC(=O)c2cc(OC)c(OC)c(OC)c2)[C@@H]1OC`, for which the Potency was 4.47 µM (active).

With `Cc1scc2c1N(C(=O)CN1CCN(C)CC1)c1ccccc1NC2=O`, the Potency entry was “inactive”.

For the next assay, the system named is ATS189. The assay is described as above. As to conditions: P. falciparum in erythrocytes, SYBR Green DNA, 72 h; series mostly up to 28.7 µM. The essentials: as §1
As for `C[N+](C)(C)CCOC(N)=O`, the Potency entry was “inactive”.

Regarding `C[N+](C)(C)CCCCCCCCCC[N+](C)(C)C`, the Potency was 4.47 µM (active).

With `COc1ccc([C@@H]2Sc3ccccc3N(CCN(C)C)C(=O)[C@@H]2OC(C)=O)cc1`, the Potency entry is “inactive”.

Regarding `CCn1ccnc1CC1COc2ccccc2O1` (stereo not given), the Potency result was “inactive”.

In the case of `Nc1c2c(nc3ccccc13)CCCC2O` (stereo not given), the Potency entry was “inactive”.

As for `CNC1(C)C2CCC(C2)C1(C)C` (stereo not given), the Potency entry was “inactive”.

Turning to `CSc1ccc(C(=O)c2[nH]c(=O)[nH]c2C)cc1`, the Potency entry is “inactive”.

For `NC(=O)c1cn(Cc2c(F)cccc2F)nn1`, the Potency entry was “inactive”.

`CCN1CCC[C@H]1CNC(=O)c1c(O)c(Cl)cc(Cl)c1OC`: the Potency result is “inactive”.

Take `Nc1ncn([C@@H]2O[C@H](CO)[C@@H](O)[C@H]2O)c(=O)n1`: the Potency entry was “inactive”.

Regarding `OCCN1CCN(CC/C=C2/c3ccccc3Sc3ccc(C(F)(F)F)cc32)CC1`, the Potency is 7.94 µM (active).

For the compound `NC(=O)c1ncn([C@@H]2O[C@H](CO)[C@@H](O)[C@H]2O)c1O`, the Potency entry is “inactive”.

With `CC(N=C(NC#N)Nc1ccncc1)C(C)(C)C` (stereo not given), the Potency result is “inactive”.

Take `Cc1cc(C)c(/C=C2\C(=O)Nc3ccccc32)[nH]1`: the Potency entry was “inactive”.

Take `CN(C)C(=O)Oc1cccc([N+](C)(C)C)c1`: the Potency result is “inactive”.

Take `COCC(=O)O[C@]1(CCN(C)CCCc2nc3ccccc3[nH]2)CCc2cc(F)ccc2[C@@H]1C(C)C`: the Potency was 3.98 µM (active).

Take `CC(=O)Oc1cc(C(C)C)c(OCCN(C)C)cc1C`: the Potency result is “inactive”.

For the compound `CC(=O)[C@]1(O)Cc2c(O)c3c(c(O)c2[C@@H](O[C@H]2C[C@H](N)[C@H](O)[C@H](C)O2)C1)C(=O)c1ccccc1C3=O`, the Potency is 5.62 µM (active).

Take `CC(C)COCC(CN(Cc1ccccc1)c1ccccc1)N1CCCC1` (stereo not given): the Potency result was “inactive”.

Turning to `CCN(CC)CCNC(=O)c1cc(S(C)(=O)=O)ccc1OC`, the Potency result is “inactive”.

`CCN(CC)CCCN(c1ccccc1)C1Cc2ccccc2C1`: the Potency is 12.6 µM (active).

Turning to `O=C(CCNNC(=O)c1ccncc1)NCc1ccccc1`, the Potency entry was “inactive”.

Turning to `O=C(O)CN(CCOCCOCCN(CC(=O)O)CC(=O)O)CC(=O)O`, the Potency entry is “inactive”.

For `C[N+](C)(C)CCOC(=O)CCC(=O)OCC[N+](C)(C)C`, the Potency result is “inactive”.

On to `COC(=O)[C@H]1[C@H]2C[C@@H]3c4[nH]c5cc(OC)ccc5c4CCN3C[C@H]2C[C@@H](OC(=O)c2cc(OC)c(OC)c(OC)c2)[C@@H]1OC`, for which the Potency is 11.2 µM (active).

For `Cc1scc2c1N(C(=O)CN1CCN(C)CC1)c1ccccc1NC2=O`, the Potency entry was “inactive”.

A further assay concerns ATS95. Described as above. As to conditions: P. falciparum in erythrocytes, SYBR Green DNA, 72 h; series mostly up to 28.7 µM. The procedure, abridged:
as §1
As to `C[N+](C)(C)CCOC(N)=O`, the Potency entry is “inactive”.

On to `C[N+](C)(C)CCCCCCCCCC[N+](C)(C)C`, for which the Potency was 3.16 µM (active).

For the compound `COc1ccc([C@@H]2Sc3ccccc3N(CCN(C)C)C(=O)[C@@H]2OC(C)=O)cc1`, the Potency result is “inactive”.

On to `CCn1ccnc1CC1COc2ccccc2O1` (stereo not given), for which the Potency entry is “inactive”.

`Nc1c2c(nc3ccccc13)CCCC2O` (stereo not given): the Potency entry was “inactive”.

`CNC1(C)C2CCC(C2)C1(C)C` (stereo not given): the Potency entry was “inactive”.

As to `CSc1ccc(C(=O)c2[nH]c(=O)[nH]c2C)cc1`, the Potency result was “inactive”.

Turning to `NC(=O)c1cn(Cc2c(F)cccc2F)nn1`, the Potency entry was “inactive”.

Turning to `CCN1CCC[C@H]1CNC(=O)c1c(O)c(Cl)cc(Cl)c1OC`, the Potency entry is “inactive”.

As for `Nc1ncn([C@@H]2O[C@H](CO)[C@@H](O)[C@H]2O)c(=O)n1`, the Potency result was “inactive”.

On to `NC(=O)c1ncn([C@@H]2O[C@H](CO)[C@@H](O)[C@H]2O)c1O`, for which the Potency entry is “inactive”.

On to `CC(N=C(NC#N)Nc1ccncc1)C(C)(C)C` (stereo not given), for which the Potency result was “inactive”.

On to `Cc1cc(C)c(/C=C2\C(=O)Nc3ccccc32)[nH]1`, for which the Potency entry was “inactive”.

For `CN(C)C(=O)Oc1cccc([N+](C)(C)C)c1`, the Potency entry was “inactive”.

As for `COCC(=O)O[C@]1(CCN(C)CCCc2nc3ccccc3[nH]2)CCc2cc(F)ccc2[C@@H]1C(C)C`, the Potency is 1.26 µM (active).

With `CC(=O)Oc1cc(C(C)C)c(OCCN(C)C)cc1C`, the Potency entry is “inactive”.

For the compound `CC(=O)[C@]1(O)Cc2c(O)c3c(c(O)c2[C@@H](O[C@H]2C[C@H](N)[C@H](O)[C@H](C)O2)C1)C(=O)c1ccccc1C3=O`, the Potency is 5.01 µM (active).

`CCN(CC)CCNC(=O)c1cc(S(C)(=O)=O)ccc1OC`: the Potency result is “inactive”.

In the case of `CCN(CC)CCCN(c1ccccc1)C1Cc2ccccc2C1`, the Potency was 5.01 µM (active).

On to `O=C(CCNNC(=O)c1ccncc1)NCc1ccccc1`, for which the Potency entry is “inactive”.

As to `O=C(O)CN(CCOCCOCCN(CC(=O)O)CC(=O)O)CC(=O)O`, the Potency entry is “inactive”.

As for `C[N+](C)(C)CCOC(=O)CCC(=O)OCC[N+](C)(C)C`, the Potency result was “inactive”.

As to `COC(=O)[C@H]1[C@H]2C[C@@H]3c4[nH]c5cc(OC)ccc5c4CCN3C[C@H]2C[C@@H](OC(=O)c2cc(OC)c(OC)c(OC)c2)[C@@H]1OC`, the Potency was 11.2 µM (active).

For `Cc1scc2c1N(C(=O)CN1CCN(C)CC1)c1ccccc1NC2=O`, the Potency result is “inactive”.
